# Compound activity: PubChem, National Center for Advancing Translational Sciences (NCATS)
# SW480 rereplic = A quantitative high throughput screen for small molecules that induce DNA re-replication in SW480 colon adenocarcinoma cells | SW480 DNA re-replication, Hoechst DNA content imaging, 48 h | Potency, µM (highest dose often 46.1 µM), hits mostly activators | 340,000 compounds, 1.8% hits | AID 624297, 2012; further: nearly all actives have a fitted effect of over 55% in size
#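 Compounds, transferred as 23 nL by pin tool, were incubated with cells for 48 hr; DNA content per nucleus was then quantified by Hoechst staining and fluorescence plate imaging.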
# MCF10A rerep = A quantitative high throughput screen for small molecules that induce DNA re-replication in MCF 10a normal breast cells | AID 624296, 2012 | 350,000 compounds, 2.9% hits | MCF 10A DNA re-replication, Hoechst nuclear intensity, 48 h | Potency, µM (titrated, usually from 46.1 µM), hits mostly activators; further: nearly all actives have a fitted effect of over 50% in size
# ALOX12 inh = Primary qHTS assay for inhibitors of human arachidonate 12S-lipoxygenase (ALOX12): Round 2. purified 12hLO, xylenol orange hydroperoxide absorbance. 580,000 compounds, 1.1% hits. Potency, µM (titrated, usually from 108 µM), usual class: inhibitors
# Target sequence (P18054 whole entry, looked up): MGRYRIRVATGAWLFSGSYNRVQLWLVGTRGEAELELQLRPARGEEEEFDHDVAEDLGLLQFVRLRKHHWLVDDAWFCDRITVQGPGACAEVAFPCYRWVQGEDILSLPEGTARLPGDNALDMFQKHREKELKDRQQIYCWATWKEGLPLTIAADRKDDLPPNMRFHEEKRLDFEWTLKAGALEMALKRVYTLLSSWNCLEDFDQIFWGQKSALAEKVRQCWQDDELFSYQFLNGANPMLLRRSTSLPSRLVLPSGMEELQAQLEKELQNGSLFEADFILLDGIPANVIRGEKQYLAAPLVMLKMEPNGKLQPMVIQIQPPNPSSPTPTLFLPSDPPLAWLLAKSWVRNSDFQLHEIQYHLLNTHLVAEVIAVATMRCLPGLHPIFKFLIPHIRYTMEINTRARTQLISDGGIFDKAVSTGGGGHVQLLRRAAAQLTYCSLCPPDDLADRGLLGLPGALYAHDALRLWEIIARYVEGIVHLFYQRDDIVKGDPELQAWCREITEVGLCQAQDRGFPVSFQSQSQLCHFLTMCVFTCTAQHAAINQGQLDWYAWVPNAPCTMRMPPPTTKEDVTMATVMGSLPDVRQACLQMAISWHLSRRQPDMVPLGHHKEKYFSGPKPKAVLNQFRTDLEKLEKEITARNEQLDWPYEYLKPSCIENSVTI
#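 Hydroperoxide product was detected by ferrous iron/xylenol orange as the 573 to 405 nm absorbance ratio. Arachidonic acid at 40 uM (final) was turned over for 30 min at room temperature by 150 nM human 12hLO, pH 7.0 Hepes buffer, after 15 min compound preincubation.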
# PINK1 modulator = A Quantitative High throughput Screen to Identify Chemical Modulators of PINK1 Expression. PINK1 immunofluorescence, high-content cytometry, 24 h. Potency, µM (highest dose often 76.6 µM), usual class: activators. 410,000 compounds, 0.2% hits. AID 624263, 2012; active means well fitted activation curve with a large enough effect; inconclusive means small, poorly fitted or top-dose-only effect; cell line not stated here; further: nearly all actives have a fitted effect of over 65% in size
#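 Readout is PINK1 immunofluorescence, quantified alongside mitochondrial, cell and nuclear markers by laser-scanning microplate cytometry. Cells from a stable line were exposed to compound titrations (5 concentrations) for 24 hours, with CCCP controls.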
# KB-V1 MDR tox = qHTS assay for MDR1-selective chemotherapeutics: Primary screen using the drug-selected MDR subline cells KB-V1 | KB-V1 MDR cells viability, CellTiter-Glo, 72 h | 400,000 compounds, 3.4% hits | Potency, µM (highest dose often 46.1 µM), actives largely listed as cytotoxic | AID 1347076, 2019; further: nearly all actives have a fitted effect of over 60% in size
#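 KB-V1, DMEM (no phenol red) + 10% FBS; cpd pin-transferred, titration series; 72 h, 37 degrees C; CellTiter-Glo, luminescence. Data normalized, curve-fit.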
# KB-3-1 cytotox = qHTS assay for MDR1-selective chemotherapeutics: Primary screen using the parental adenocarcinoma cell KB-3-1 | 400,000 compounds, 1.4% hits | Potency, µM (top dose mostly 46.1 µM), usual class: cytotoxic | KB-3-1 viability, CellTiter-Glo ATP luminescence, 72 h; further: nearly all actives have a fitted effect of over 60% in size
#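 KB-3-1 cells, DMEM (no phenol red) + 10% FBS; compound by pin transfer, 72 h, 37 °C. Readout: CellTiter-Glo luminescence after 10 min. Data normalized, curve-fitted.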
# Hits are given with their value; - = inactive; ? = inconclusive; . = no result given; ! = repeats disagree; [ ] = dose if it differs, or a comment. In the library only some 5.8% were active in any assay of this set; here they are far more common. Unless noted, the call rests on the fitted dose curve; in most records, active means well fitted curve in the direction sought with a large enough effect; inconclusive means small, poorly fitted or top-dose-only effect, or another doubt; inactive means no such curve, though single readings can be large; an effect the other way counts as inactive or inconclusive.
SMILES,SW480 rereplic,MCF10A rerep,ALOX12 inh,PINK1 modulator,KB-V1 MDR tox,KB-3-1 cytotox
O=C1C=C(O)CC(c2ccc(Cl)c(Cl)c2)C1 (centres undefined),-[9.22 µM],5µM,-,-,-,-
Cc1cc(C)c(OCC(=O)Nc2ccccc2N2CCOCC2)c(C)c1,?,?,-,-,-,21µM
Cc1ccc(NC(=S)NCC(C)CSc2ccc(Cl)cc2)cc1 (centres undefined),?,-,?,-,-,-
CCN(CC)C(=O)c1cc2sc3ccccc3c2s1,-,-,15.8µM,-,-,-
CCCCNC(=S)NCC(c1ccccc1)c1c[nH]c2ccccc12 (centres undefined),?,?,44.7µM,?,?,-
COc1cc(C(=O)NNC(=O)c2ccc(NC(C)=O)cc2)cc(OC)c1OC,-,-,-,-,-,-
COc1ccc(CNC(=S)NCc2ccc(Cl)cc2)cc1OC,-,-,50µM,-,-,-
COc1ccccc1NC(=O)CSCc1nc2ccccc2[nH]1,-,-,-,-,21µM,-
O=C(Cn1cnc2c(nnn2Cc2ccc(F)cc2)c1=O)N1CCCCCC1,.,.,-,.,.,.
CC(Cc1nnc(N)s1)c1ccccc1 (centres undefined),-,-,-,-,-,-
O=C(CSc1nnc(-c2ccncc2)n1Cc1ccccc1)NC1CCCc2ccccc21 (centres undefined),-,?,-,-,10µM,-
COc1ccc(-c2ccc(-c3noc(C4CCCCC4)n3)c(OC)n2)cc1,-,-,-,-,16µM,-
C=CCOC(=O)C1=C(C)Nc2ncnn2C1c1cc(Br)ccc1F (centres undefined),?,?,-,-,?,-
COc1cc(/C=C/C(=O)Nc2cc(C(F)(F)F)ccc2Cl)cc(OC)c1OC,?,-[9.22 µM],-,-,?,?
Cc1occc1-c1nnc(SCC(=O)Nc2cccc(C(F)(F)F)c2)o1,.,.,-,.,.,.
O=C1CCN(C(=O)c2ccco2)CCCC(c2nc(-c3ccccc3)no2)CCN1 (centres undefined),.,.,-,.,.,.
CCOc1ccc(C2CC(c3ccccc3NS(C)(=O)=O)=NN2C(C)=O)cc1 (centres undefined),.,.,-,.,.,.
Cc1ccc(CNC(=O)Cc2ccc(Br)cc2)cc1,?,6.51µM,-,-,?,?
CCC1SC2=NC(C)=C(C(=O)OC)C(c3ccc(C)cc3)N2C1=O (centres undefined),-,-,?,-,-,-
Cc1noc(-c2ccc(Cl)cc2)c1C(=O)O/N=C(\N)c1ccc(C(C)(C)C)cc1,-,?,-,-,18.4µM,?
COc1ccc(C2Nc3cc(OC)ccc3-n3cccc32)cc1 (centres undefined),21µM,16µM,?,-,?,-
Cc1sc2nc3c4ccccc4c(NCc4ccco4)nn3c(=O)c2c1C,4.61µM,2.59µM,-,-,-,-
CCOCC(=O)N1CCN(c2ccc([N+](=O)[O-])cc2)CC1,-,-,-,-,18.4µM,-
CC(C)(C)c1ccc(C2CC2C(=O)N/N=C\c2cc3ccccc3nc2Cl)cc1 (centres undefined),-,-,-,-,10µM,-
CC(=O)N1c2ccc(C)cc2Sc2c1ccc1ccccc21,?,20.6µM,-,-,-,-
N#C/C(=C/c1ccc(N2CCCCCC2)o1)c1ccc(Cl)cc1,13µM,2.9µM,.,7.9µM,-,-
O=C(CCCl)Nc1ccc2c(c1)CCC2,.,.,-,.,.,.
Cc1ccc(N/C(SCc2ccccc2C)=C(/C#N)C(=O)NCc2ccco2)cc1C,-,?,-,?,11.6µM,?
COc1ccccc1CNc1cc(-c2ccccc2)ccc1OC,-,?,-,-,?,-
CCOC(=O)CCC(=O)Nc1ccc(S(=O)(=O)N2CCc3ccccc32)cc1,-,?,-,-,-,-
